# Source: PubChem BioAssay AID720568 (Broad Institute, 2013)
# Entries with a potency or affinity are not part of this list. Activity calls are given as the source filed them. How the calls were made is not given here.
# Test: HepG2 cell cytotoxicity, dose response, cytotoxicity control, dry powder samples (AID 720568)
# Conditions: plate reader; series mostly up to 15 µM
row,Structure (SMILES),outcome
1,COc1ccc(-c2nnc(SCc3ccccc3)o2)cc1,inactive
2,Cc1cc(C)cc(C(=O)N2CC(=O)Nc3ccccc32)c1,inactive
3,CCN(CC)CCCNc1nc2cc(OC)c(OC)cc2c2nc(-c3ccccc3)nn12,inactive
4,Brc1ccc(CSc2nnc(-c3ccccc3)o2)cc1,inactive
5,COc1ccccc1-c1nnc(SCc2ccccc2)o1,inactive
6,Cc1cc(NC(=O)CSc2nc(-c3ccco3)cc(C(F)(F)F)n2)no1,inactive
7,O=C(N/N=C/c1ccc(Cl)cc1)c1sccc1OCc1ccc(F)cc1,inactive
8,COc1cc(Nc2c3c(nc4ccccc24)CCCC3)cc(OC)c1OC,inactive
9,CC(=O)c1cccc(NC(=O)CSc2ncc(C(=O)Nc3ccccc3)c(=O)n2C)c1,inactive
10,CCOc1ccc(NC(=O)c2cc(OC)nc3ccccc23)cc1,inactive
11,COc1ccc(NC(=O)C(=O)c2cn(CC(=O)N3CCCC3)c3ccccc23)cc1,inactive
12,Cc1cc(C)nc(/N=C(\N)Nc2ccc(OCc3ccccc3)cc2)n1,inactive
13,O=C(Cc1ccccc1)c1nnc(-c2ccccc2)o1,inactive
14,Cc1ccc(Oc2ccc(S(=O)(=O)N3CCOCC3)cc2C(N)=O)c(-n2nc3ccccc3n2)c1,inactive
15,CCOC(=O)COc1cccc2c(=O)n(CC(=O)NCc3ccccc3)ccc12,inactive
16,Cc1[nH][nH]c(=O)c1C(c1ccc(-c2ccc(Cl)c(Cl)c2)o1)c1c(C)[nH][nH]c1=O,inactive
17,CCCOC(=O)c1[nH]c2c(c1C)C(=O)CC(c1cccs1)C2 (stereo not drawn),inactive
18,CCn1c2ccccc2c2cc(NC(=O)c3cc(OC)c(OC)c(OC)c3)ccc21,inactive
19,Cc1ccc(/C=N/NC(=O)C2COc3ccccc3O2)s1 (stereo not drawn),inactive

row,Structure (SMILES),outcome
1,CCCNS(=O)(=O)c1cccc(C(=O)OCc2cc(=O)oc3cc(OC)ccc23)c1,inactive
2,CC(=O)N1CCC(=O)c2cc3ccccc3cc21,inactive
3,CCOC(=O)c1ccc(Oc2cc(C)nc(SC)n2)cc1,inactive
4,COc1ccccc1OCC(=O)NNC(=O)c1ccoc1C,inactive
5,COc1ccc2c(COC(=O)c3cccc(S(=O)(=O)NCC(C)C)c3)cc(=O)oc2c1,inactive
6,CCOc1ccc(S(=O)(=O)NCc2ccccn2)cc1NC(=O)c1ccccc1F,inactive
7,CCN(CC)CCC(=O)Nc1cccc2c1C(=O)c1ccccc1C2=O,inactive
8,COC(=O)c1cn(C(=O)c2ccc(OC)cc2)c2ccccc12,inactive
9,Cc1cccc(C)c1OCCNC(=O)C(=O)NCc1ccco1,inactive
10,Cc1ccc(CCC(=O)Nc2ncc(Cc3cc(Cl)ccc3Cl)s2)o1,inactive
11,C/C(=N\NC(=O)c1c([N+](=O)[O-])c(C)nn1C)c1ccc(NC(=O)C2CCCC2)cc1,inactive
12,CCCCOc1ccccc1C1CC(=O)NC2=C1C(=O)CCC2 (stereo not drawn),inactive
13,Cc1cc(=O)[nH]c(N/N=C/c2cc(C)n(CC(F)(F)F)c2C)n1,inactive
14,Cc1cnc(NC(=O)c2cc(S(=O)(=O)N(C)C)ccc2N2CCCC2)s1,inactive
15,COc1cccc(N2CCN(C(=O)c3ccc(CS(=O)c4ccc(C)cc4)o3)CC2)c1 (stereo not drawn),inactive
16,COc1cc(-c2nnc(SCC3(c4ccc(Br)cc4)OCCO3)o2)cc(OC)c1OC,inactive
17,CCC1=Nc2cc(C(=O)NCCCOC)ccc2Sc2ccccc21,inactive
18,COc1ccccc1CSc1nnc(-c2ccccc2)o1,inactive
19,Cc1ccc(C(=O)c2cc([N+](=O)[O-])ccc2N2CCOCC2)cc1C,inactive
